{"source": "PubChem BioAssay", "note": "Results with a measured potency or affinity are listed apart. Records with an inconclusive call do not appear. Calls of active or inactive are those of the source.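 The calls were made as follows, unless noted: active = fitted dose curve reaches 40% lysis signal rise at or below the highest valid concentration tested for that sample; inconclusive = flat fit between 30% and 70%, or poor curve fit; inactive = signal falls, stays flat within 30%, or no crossing.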"}
{"experiment": "fungal growth arrest, C. neoformans – Alamar Blue, cherry-picks, dose response (AID 686998;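 active = falling signal with fitted half-maximal potency no higher than twice the top valid tested dose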)", "settings": "Cryptococcus neoformans growth, 24 h; series mostly up to 35 µM"}
{"smiles": "Cc1ccc(S(=O)(=O)N(C)C[C@@H]2Oc3ncc(Br)cc3C(=O)N([C@@H](C)CO)C[C@H]2C)cc1", "outcome": "inactive"}
{"smiles": "O=C(C[C@H]1CC[C@H]2[C@@H](COC[C@@H](O)CN2S(=O)(=O)c2ccc(Oc3ccccc3)cc2)O1)NC1CCC1", "outcome": "inactive"}
{"smiles": "O=C(C[C@@H]1CC[C@H]2[C@@H](COC[C@H](O)CN2Cc2ccccc2F)O1)NC1CCC1", "outcome": "inactive"}
{"smiles": "C[C@H]1CCCCO[C@H](CN(C)C(=O)c2ccncc2)[C@@H](C)CN([C@@H](C)CO)C(=O)c2cc(NC(=O)Cc3ccccc3)ccc2O1", "outcome": "inactive"}
{"smiles": "COc1ccc(C2CC(c3cccs3)=NN2C(=O)c2ccc(Br)o2)cc1", "note": "(centres undefined)", "outcome": "inactive"}
{"smiles": "COCC#Cc1cnc2c(c1)C(=O)N([C@H](C)CO)C[C@@H](C)[C@@H](CN(C)C(=O)Nc1ccc(OC)cc1)O2", "outcome": "inactive"}
{"smiles": "COc1ccc(CN(C)C[C@@H]2OCCCC[C@H](C)Oc3ccc(N(C)C)cc3C(=O)N([C@H](C)CO)C[C@@H]2C)cc1", "outcome": "inactive"}
{"smiles": "COc1cccc(S(=O)(=O)N(C)C[C@H]2OCc3cnnn3CCCC(=O)N([C@H](C)CO)C[C@H]2C)c1", "outcome": "inactive"}
{"smiles": "O=C(C[C@H]1CC[C@H](NC(=O)Nc2ccc(C(F)(F)F)cc2)[C@H](CO)O1)NCc1cccc(F)c1", "outcome": "inactive"}
{"experiment": "C. neoformans lysis by adenylate kinase leakage – AK release luminescence, cherry-picks, dose response (AID 687000);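 also: luminescent detection of adenylate kinase leaking from lysed yeast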", "settings": "4 h, 100% = twice the neutral-control signal; series mostly up to 15 µM"}
{"smiles": "Cc1cc(C(=O)Nc2ccc3c(c2)C(=O)N(C)[C@H]2CC[C@@H](CC(=O)N[C@@H](C)c4ccccc4)O[C@H]2CO3)no1", "outcome": "inactive"}
{"smiles": "C[C@@H]1CN([C@@H](C)CO)C(=O)Cc2cc(NC(=O)Nc3cccc4ccccc34)ccc2O[C@@H]1CN(C)Cc1ccc(C(=O)O)cc1", "outcome": "inactive"}
{"smiles": "CO[C@@H]1CN(C)C(=O)c2cc(NC(=O)Nc3cccc(F)c3)ccc2OC[C@H](C)N(C)C[C@@H]1C", "outcome": "inactive"}
{"smiles": "COCCNC(=O)C[C@@H]1C[C@H]2c3cc(NC(=O)C4CCC4)ccc3O[C@H]2[C@@H](CO)O1", "outcome": "inactive"}
{"smiles": "O=C(NC[C@H]1[C@@H](c2ccccc2)[C@@H](CO)N1C(=O)C1CCC1)NC1CCCC1", "outcome": "inactive"}
{"smiles": "CCc1ccc(NC(=O)C2NC(=O)CC2c2ccccc2)cc1", "note": "(centres undefined)", "outcome": "inactive"}
{"smiles": "C[C@H]1CN([C@@H](C)CO)C(=O)Cc2cc(NC(=O)C3CC3)ccc2O[C@H]1CN(C)Cc1ccc(-c2ccccc2)cc1", "outcome": "inactive"}
{"smiles": "CN1[C@@H]2c3ccc(-c4cccnc4)c(=O)n3C[C@@H]2[C@@H](CO)[C@@H]1C(=O)N1CCc2ccccc2C1", "outcome": "inactive"}
{"smiles": "Cc1noc(C)c1NC(=O)N(C)C[C@H]1Oc2ccc(NS(=O)(=O)c3cn(C)cn3)cc2CC(=O)N([C@H](C)CO)C[C@H]1C", "outcome": "inactive"}
{"smiles": "COc1ccccc1-c1ccc2c(c1)O[C@@H](CN(C)C(=O)c1cccnc1)[C@H](C)CN([C@@H](C)CO)S2(=O)=O", "outcome": "inactive"}
{"smiles": "C[C@@H]1CN([C@@H](C)CO)C(=O)c2cc(NC(=O)Nc3ccc4c(c3)OCO4)ccc2O[C@H]1CN(C)Cc1ccc(Oc2ccccc2)cc1", "outcome": "inactive"}
{"smiles": "COc1ccc(NC(=O)N(C)C[C@H]2OCCCC[C@H](C)Oc3ccc(NC(=O)C4CCCCC4)cc3C(=O)N([C@@H](C)CO)C[C@@H]2C)cc1", "outcome": "inactive"}
{"smiles": "C[C@@H]1CN([C@H](C)CO)C(=O)c2cc(NS(=O)(=O)c3ccc(Cl)cc3)ccc2O[C@H]1CN(C)S(=O)(=O)c1ccc(F)cc1", "outcome": "inactive"}
{"smiles": "COc1ccc(-n2ncc3c(SCC(=O)NNC(C)=O)ncnc32)cc1", "outcome": "inactive"}
{"smiles": "Cc1noc(C)c1NC(=O)Nc1ccc2c(c1)C(=O)N([C@H](C)CO)C[C@@H](C)[C@H](CN(C)S(C)(=O)=O)OCCCC[C@@H](C)O2", "outcome": "inactive"}
{"smiles": "CO[C@H]1CN(C)C(=O)c2cc(NC(=O)C3CCOCC3)ccc2OC[C@@H](C)NC[C@H]1C", "outcome": "inactive"}
{"smiles": "C[C@@H]1CCCCO[C@H](CN(C)C(=O)Nc2ccc(F)cc2)[C@H](C)CN([C@@H](C)CO)C(=O)c2cc(NS(=O)(=O)c3ccc(Cl)cc3)ccc2O1", "outcome": "inactive"}
{"smiles": "CCS(=O)(=O)N1CCCCN2[C@H](CO)[C@@H](c3ccc(-c4ccc(C#N)cc4)cc3)[C@@H]2C1", "outcome": "inactive"}
{"smiles": "O=C(CN(c1ccc(F)cc1)S(=O)(=O)c1ccccc1)NC1CCCCCC1", "outcome": "inactive"}
{"smiles": "CCC(C)(C(=O)Nc1cccc(C)c1)N1CCC1=O", "note": "(centres undefined)", "outcome": "inactive"}
{"smiles": "CCCCN1CCCCC1C(=O)Nc1c(C)cccc1C", "note": "(centres undefined)", "outcome": "inactive"}
{"smiles": "CCS(=O)(=O)NCC[C@H]1CC[C@H](NS(=O)(=O)c2cccc(F)c2)[C@H](CO)O1", "outcome": "inactive"}
{"smiles": "C[C@H](CO)N1C[C@H](C)[C@@H](CN(C)S(=O)(=O)c2ccc(Cl)cc2)Oc2c(NS(=O)(=O)c3ccc(F)cc3)cccc2C1=O", "outcome": "inactive"}
{"smiles": "COc1ccccc1-c1ccc([C@H]2[C@@H](C#N)N(C(=O)C3CC3)[C@@H]2CO)cc1", "outcome": "inactive"}
{"smiles": "Cc1ccc(S(=O)(=O)N2C[C@@H](O)COC[C@@H]3O[C@H](CC(=O)NCc4ccc5c(c4)OCO5)CC[C@H]32)cc1", "outcome": "inactive"}
{"smiles": "C[C@@H]1CCCCO[C@H](CN(C)C(=O)c2ccncc2)[C@H](C)CN([C@H](C)CO)C(=O)c2cc(NC(=O)CCC(F)(F)F)ccc2O1", "outcome": "inactive"}
{"smiles": "C[C@H](CO)N1C[C@H](C)[C@@H](CN(C)S(C)(=O)=O)Oc2cc(C#Cc3ccccc3)ccc2S1(=O)=O", "outcome": "inactive"}
{"smiles": "C[C@H]1CN([C@@H](C)CO)C(=O)c2cc(NC(=O)Nc3cccc4ccccc34)ccc2O[C@@H]1CN(C)C(=O)Nc1ccc(C(F)(F)F)cc1", "outcome": "inactive"}
{"smiles": "CO[C@H]1CN(C)C(=O)c2cc(NC(=O)c3ccc4c(c3)OCO4)ccc2OC[C@@H](C)N(CC2CC2)C[C@H]1C", "outcome": "inactive"}
{"smiles": "COc1ccc(NC(=O)N(C)C[C@@H]2OCCCC[C@H](C)Oc3ccc(NC(=O)Nc4ccc5c(c4)OCO5)cc3C(=O)N([C@H](C)CO)C[C@@H]2C)cc1", "outcome": "inactive"}
{"smiles": "CNC(=O)C[C@H]1CC[C@H]2[C@H](COc3ccc(NC(=O)c4cc(C)on4)cc3C(=O)N2C)O1", "outcome": "inactive"}
{"smiles": "Cc1ccc(S(=O)(=O)N(C)C[C@@H]2Oc3ncc(Br)cc3C(=O)N([C@@H](C)CO)C[C@H]2C)cc1", "outcome": "inactive"}
{"smiles": "O=C(C[C@H]1CC[C@H]2[C@@H](COC[C@@H](O)CN2S(=O)(=O)c2ccc(Oc3ccccc3)cc2)O1)NC1CCC1", "outcome": "inactive"}
{"smiles": "O=C(C[C@@H]1CC[C@H]2[C@@H](COC[C@H](O)CN2Cc2ccccc2F)O1)NC1CCC1", "outcome": "inactive"}
{"smiles": "C[C@H]1CCCCO[C@H](CN(C)C(=O)c2ccncc2)[C@@H](C)CN([C@@H](C)CO)C(=O)c2cc(NC(=O)Cc3ccccc3)ccc2O1", "outcome": "inactive"}
{"smiles": "COc1ccc(C2CC(c3cccs3)=NN2C(=O)c2ccc(Br)o2)cc1", "note": "(centres undefined)", "outcome": "inactive"}
{"smiles": "COCC#Cc1cnc2c(c1)C(=O)N([C@H](C)CO)C[C@@H](C)[C@@H](CN(C)C(=O)Nc1ccc(OC)cc1)O2", "outcome": "inactive"}
{"smiles": "COc1ccc(CN(C)C[C@@H]2OCCCC[C@H](C)Oc3ccc(N(C)C)cc3C(=O)N([C@H](C)CO)C[C@@H]2C)cc1", "outcome": "inactive"}
{"smiles": "COc1cccc(S(=O)(=O)N(C)C[C@H]2OCc3cnnn3CCCC(=O)N([C@H](C)CO)C[C@H]2C)c1", "outcome": "inactive"}
{"smiles": "O=C(C[C@H]1CC[C@H](NC(=O)Nc2ccc(C(F)(F)F)cc2)[C@H](CO)O1)NCc1cccc(F)c1", "outcome": "inactive"}
